# Source: PubChem (National Center for Advancing Translational Sciences (NCATS))
# D2 antag = antagonizes the human D2 dopamine receptor; P14416; HEK293 TREx D2 cells, calcium flux, dopamine EC80; inhibition, % at 10 µM; 2% of 340,000 active; in the data active = inhibition above about 30%; inactive = below that, where a call was filed; also: 0% is about no effect
#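 Dopamine at EC80 is the agonist stimulus; test compounds precede it by 180 s. Calcium flux read kinetically in a force-coupled, inducible HEK293 T-REx D2 cell line.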
# D2 ag-1 = human D2 receptor agonism in beta-arrestin assay | P14416 | DiscoveRx PathHunter D2 beta-arrestin, luminescence, 90 min; 100% = 57 uM dopamine signal | 0.084% of 360,000 active | activation, % (concentration not given with the values); in the data active = activation above about 40%; inconclusive = between about 15% and that limit
#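 Agonist mode: compounds alone added to overnight-plated D2 PathHunter cells for 90 min at 37 C, with 57 uM final dopamine (EC100) defining full response. Beta-arrestin recruitment detected by chemiluminescent reagent, read after 1 h at ambient temperature.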
# D2 ag-2 = activates the human D2 dopamine receptor. 0.53% of 340,000 active. P14416. HEK293 T-REx D2 cells, calcium flux agonist mode. activation, % at 2 µM;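 active = activation over 3 SD above normal in the single-dose calcium agonist read, cut at about 30% in these data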; also: 0% is about no effect
#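 In this primary screen, compounds producing a positive calcium signal within 180 s of addition to tetracycline-induced, force-coupled HEK293 Trex D2 cells are flagged; cells are dye-loaded with a no-wash calcium kit beforehand.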
# D2 PAM-1 = positively modulates the human D2 dopamine receptor allosterically. P14416. HEK293 T-REx D2, calcium flux, EC20 dopamine potentiation. potentiation, % at 10 µM. 0.34% of 340,000 active. AID 485347;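 active = potentiation over 3 SD above the plate norm, cut at about 30% in these data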; also: 0% is about no effect
#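 Potentiation of an EC20 dopamine calcium response measured kinetically over 180 s, after a preceding 180 s compound-only read flagging agonists. Cells: inducible Hek293 Trex D2 line, 4000/well, cultured overnight at 30 C before dye loading.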
# D2 PAM-2 = human D2 receptor positive allosteric modulation. P14416. DiscoveRx D2 beta-arrestin cells, luminescence, 90 min; 100% = 57 uM dopamine signal. potentiation, % (concentration not given with the values). 0.23% of 360,000 active. AID 624464; in the data active = potentiation above about 50%; inconclusive = mostly about 30% to 49%
#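 D2 cells co-treated with compound plus 50 nM dopamine (EC20) for 90 min at 37 deg C to detect potentiation. Beta-arrestin recruitment was read as enzyme-fragment luminescence after 1 h at ambient temperature. Full response was set by 57 uM dopamine.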
# D3 arrestin ag = confirmation of human D3 dopamine receptor agonists, beta-arrestin; shares compounds with D2 ag-2; DiscoveRx D3 beta-arrestin cells, luminescence, 90 min; Potency, µM (top dose mostly 76.9 µM), for inactives: at the highest dose activation, most hits filed as activators; 4% of 2,300 active; AID 720506;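 also: potency is read from the fitted curve at half-maximal effect; 100% = dopamine control response; nearly all actives have a fitted effect of over 70% in size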
# Target sequence (P35462 whole entry, looked up): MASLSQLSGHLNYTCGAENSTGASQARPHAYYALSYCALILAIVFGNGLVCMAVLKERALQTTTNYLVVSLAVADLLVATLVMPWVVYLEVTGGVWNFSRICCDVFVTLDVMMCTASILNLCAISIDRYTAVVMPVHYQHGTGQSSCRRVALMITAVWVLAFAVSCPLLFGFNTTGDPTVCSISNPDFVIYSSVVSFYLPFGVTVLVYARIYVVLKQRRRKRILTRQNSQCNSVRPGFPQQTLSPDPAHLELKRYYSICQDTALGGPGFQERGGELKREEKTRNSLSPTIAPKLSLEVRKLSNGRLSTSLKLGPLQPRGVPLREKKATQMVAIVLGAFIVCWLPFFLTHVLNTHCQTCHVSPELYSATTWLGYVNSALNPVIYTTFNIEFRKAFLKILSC
# D2 ag-3 = activates human D2 dopamine receptor in D3 counterscreen. DiscoveRx PathHunter D2 beta-arrestin, luminescence, 90 min; response scale: percent relative to full dopamine signal. Potency, µM (titrated, usually from 76.9 µM), for the others: at the highest dose activation, usual class: activators. 5.9% of 2,300 active. shares compounds with D2 ag-2; also: potency is read from the fitted curve at half-maximal effect; % of control where 0% means no effect; nearly all actives have a fitted effect of over 70% in size
# Numbers without * were called inactive; u = inconclusive; x = no result given. Most compounds without a hit are left out; they make up all but 2.4% or so of the library. Unless noted, calls follow the shape of the dose curve; as a rule, active = well fitted activation curve with a large enough effect; inconclusive = small, poorly fitted or top-dose-only effect; inactive = flat fitted curve, though single readings scatter.
SMILES,D2 antag,D2 ag-1,D2 ag-2,D2 PAM-1,D2 PAM-2,D3 arrestin ag,D2 ag-3
CCOC(=O)c1nccnc1C(=O)Nc1ccc(C(F)(F)F)cc1,1,-4,0,-3,-3,x,x
O=C(Nc1ccccc1Cl)N1CCN(c2ccccn2)CC1,15,5,64*,-24,9,-2%,-1%
O=C(/C=C/c1cccs1)NC1CCCC1,5,-3,0,20,-8,x,x
COc1ccc(C(=O)NNC(=O)Cc2ccc([N+](=O)[O-])cc2)cc1,-13,0,42*,-21,-11,1%,-2%
CCC(=O)N1CCc2cc(S(=O)(=O)CCC(=O)Nc3ccc(C)cn3)ccc21,64*,3,57*,-20,0,6%,19%
O=C(c1ccccc1F)N1c2nc(-c3ccco3)nn2C2(CCCCC2)[C@@H]2CCCC[C@@H]21,x,x,6,-16,x,x,x
O=C(O)c1cccc(-n2c(/C=C/c3ccc([N+](=O)[O-])cc3)nc3ccccc3c2=O)c1,13,-2,0,4,0,9%,6%
COc1ccc(NC(=O)c2ccc(CN3CCN(c4ccccc4)CC3)cc2)cc1OC,71*,u,60*,-22,-6,10%,u
COc1cc2ccccc2nn1,-5,-2,1,12,-6,x,x
N/C(=N\OC(=O)c1ccc(Br)cc1)c1cccc([N+](=O)[O-])c1,-12,6,0,-2,u,x,x
COc1ccc(N=C2NC(=O)S/C2=C\c2ccc(N(C)C)cc2)cc1,-15,-5,14,-20,-47,-25%,-13%
Fc1ccc(CN2CCN(c3ncccn3)CC2)c(F)c1,79*,60*,95*,-24,29,u,16µM*
CCOC(=O)c1c(C)n(C)c2ccc(OC)c(NC(=O)CN3CCSCC3)c12,-12,-4,0,1,-8,x,x
CC(=O)Nc1nnc2n1CCS2,x,x,0,0,x,x,x
CCOCCn1ccc2c(OCC(=O)Nc3ccc(C(N)=O)cc3)cccc2c1=O,x,x,2,0,x,x,x
COCC(=O)N1CCN(c2cccc(Cl)c2)CC1,-17,-5,0,6,-2,x,x
O=C(Nc1ccc(Cl)cc1)c1nc[nH]c1C(=O)N1CCc2ccccc2C1,51*,0,2,-21,-14,-3%,-4%
c1ccc(CN2CCN(c3ncccn3)CC2)cc1,84*,56*,86*,-25,u,u,2.5µM*
Cn1cc(C(F)(F)F)nc1-c1ccc(OCC(O)CNCCOc2ccc(O)c(C(N)=O)c2)cc1 (configuration not stated),72*,u,90*,-23,23,u,u
Cc1nn(CC(=O)NCc2ccc(N(C)C)cc2)c(=O)c2c(C)n(-c3ccc(Cl)cc3)nc12,x,x,0,14,x,x,x
O=C(NC1CCN(C(=O)Nc2cccc(Cl)c2)CC1)C1CCCCC1,7,-2,0,0,-5,x,x
O=C(O)CCc1nc2ccccc2c(=O)[nH]1,21,-2,29,-15,-5,-21%,-4%
CCCCN(C)CCCNC(=O)CC1Oc2ccccc2NC1=O (configuration not stated),62*,1,85*,-25,26,u,u
Cc1ccc(C)c(N2CCN(CCCNC(=O)c3ccc4nc(C(C)C)oc4c3)CC2)c1,x,x,0,-25,x,x,x
O=C(NCCN1CCOCC1)c1cccc(Br)c1,x,2,x,x,-6,x,x
SMILES,D2 antag,D2 ag-1,D2 ag-2,D2 PAM-1,D2 PAM-2,D3 arrestin ag,D2 ag-3
COCC(=O)Nc1nnc(-c2ccc(C(C)(C)C)cc2)s1,-2,-10,2,7,-10,16%,0%
CC1CCCC(NC(=O)COC(=O)c2ccc3ncsc3c2)C1C (configuration not stated),x,-1,x,x,-4,-2%,4%
CC(=O)Nc1ccc(C)cc1-c1nc2ccccc2n(CC(=O)c2ccc(C)c(C)c2)c1=O,x,x,1,3,x,x,x
CCOc1ccc(/C(O)=C2\C(=O)C(=O)N(CCN(C)C)C2c2cccc(OC)c2OC)cc1Cl (configuration not stated),-6,-2,1,-4,-35,x,x
O=C(CSc1n[nH]c(=O)[nH]c1=O)c1ccc(Cl)cc1Cl,5,-1,0,16,-2,x,x
COc1ccccc1NC(=O)CN1CCN(c2ccccn2)CC1,50*,u,14,12,5,29%,u
COc1ccc(C(=O)c2cn(CC(=O)Nc3ccc4c(c3)OCO4)c3ccc(OC)cc3c2=O)cc1,x,x,0,x,x,x,x
Cc1nnc(NC(=O)CSc2nnc(C(C)NC(=O)c3ccccc3F)n2C)s1 (configuration not stated),16,-2,0,-10,-5,x,x
CCOC(=O)c1cccc(NC(=O)c2cc3ccccn3n2)c1,x,x,x,5,x,x,x
CC1(C)CC(=O)N(CC(=O)NC2CCCC2)c2ccccc2S1(=O)=O,4,-2,2,-1,-2,x,x
CC(C)N1CCN(Cc2ccsc2)CC1CCO (configuration not stated),44*,-4,44*,-22,-7,-10%,-2%
CCc1cnc2c(c1SCC(=O)c1ccc(OC)cc1)c(=O)n(C)c(=O)n2C,x,x,1,-4,x,x,x
O=C(NCc1ccc(F)cc1)c1ccc(CS(=O)Cc2ccc(Cl)cc2)o1 (configuration not stated),x,x,-1,2,x,x,x
Cc1ccc(C(=O)OCCN(C)Cc2ccccc2)cc1,2,-4,2,-19,-19,x,x
Cc1cc(C)nc(/N=C(\N)Nc2ccc([N+](=O)[O-])cc2)n1,37*,1,15,-9,-2,-7%,-4%
CCCCc1ccc(N/C(N)=N/c2nc(C)cc(C)n2)cc1,43*,u,56*,-14,-4,u,u
CCCc1cc(=O)n2[nH]c(NCc3ccccc3OC)nc2n1,x,x,-1,2,x,x,x
